GLP1R ag: agonists of human GLP-1 receptor | Potency, µM (highest dose often 45.6 µM), for the others: top-dose activation, usual class: activators | P43220 | 380,000 compounds, 0.007% hits | HEK293 GLP-1R CRE-luciferase, luminescence, 4-6 h; cells express a hypersensitive GLP-1R form; also: % of control where 0% means no effect
Target sequence (P43220 whole entry, looked up): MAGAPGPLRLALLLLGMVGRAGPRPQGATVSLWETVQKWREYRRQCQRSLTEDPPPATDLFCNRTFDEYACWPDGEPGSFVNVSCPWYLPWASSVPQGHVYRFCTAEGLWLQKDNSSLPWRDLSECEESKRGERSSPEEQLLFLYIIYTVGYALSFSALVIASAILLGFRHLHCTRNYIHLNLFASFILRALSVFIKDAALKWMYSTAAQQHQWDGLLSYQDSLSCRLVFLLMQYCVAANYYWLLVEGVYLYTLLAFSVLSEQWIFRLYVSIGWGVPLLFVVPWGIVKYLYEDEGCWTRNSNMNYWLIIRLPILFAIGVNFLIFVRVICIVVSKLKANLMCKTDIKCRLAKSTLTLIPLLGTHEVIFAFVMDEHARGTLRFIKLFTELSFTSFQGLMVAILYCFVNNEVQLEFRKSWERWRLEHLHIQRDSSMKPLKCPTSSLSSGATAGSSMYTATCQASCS
GLP1R cytotox: cytotoxic in the GLP-1 receptor inverse agonist counter-screen. HEK293 cAMP-luciferase reporter cells, luminescence, 24 h. Potency, µM (titrated, usually from 38.3 µM), for the others: top-dose activity change, negative = inhibition, most hits filed as inhibitors. 410,000 compounds, 0.13% hits. AID 624418;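 also: loss of luciferase light is scored as toxicity; % is scaled to controls: 0 for no effect and ±100 for the full control effect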
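To flag toxic compounds, the library was rerun on cells for 24 hr at 37 deg C and 5% CO2. Viability-linked luminescence was captured 12 min after adding luciferase detection reagent.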
GLP1R inv ag: acts as inverse agonist at human GLP-1 receptor; Potency, µM (titrated, usually from 38.3 µM), without a hit: at the highest dose activity change, negative = inhibition, actives largely listed as inhibitors; P43220; HEK293 GLP-1R CRE-luciferase, luminescence, 24 h; GLP-1R form is constitutively active; 410,000 compounds, 1.6% hits; also: % is scaled to controls: 0 for no effect and ±100 for the full control effect; nearly all actives have a fitted effect of over 55% in size
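Using stably transfected HEK293 (constitutively active GLP-1R, cAMP-luciferase reporter), compounds were incubated 24 hr and luciferase measured by luminescence.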
ClpP mod: qHTS Assay for Activators of ClpP | ATP-dependent Clp protease proteolytic subunit (Bacillus subtilis (strain 168)), P80244 | purified B. subtilis ClpP, FRET peptide cleavage, 20 min | Potency, µM (doses to about 57.5 µM), for the others: at the top dose activity change, negative = active | 340,000 compounds, 1.9% hits | AID 651965, 2013; active = well fitted falling curve with a large enough effect; inconclusive = small, poorly fitted or top-dose-only effect; inactive = no such curve, though single readings can be large or run the other way; also: the source files actives as falling curves though it sought activators and does not explain the sign; nearly all actives have a fitted effect of over 65% in size
Target sequence (P80244 whole entry, looked up): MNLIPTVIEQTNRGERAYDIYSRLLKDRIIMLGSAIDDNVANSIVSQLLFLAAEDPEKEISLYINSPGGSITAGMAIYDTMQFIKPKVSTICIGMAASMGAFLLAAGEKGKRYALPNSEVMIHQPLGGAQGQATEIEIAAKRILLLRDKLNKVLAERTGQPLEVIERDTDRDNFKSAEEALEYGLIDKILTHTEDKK
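ClpP 10 microg/mL final, pH 8 Tris/KCl buffer with BSA, glycerol, Tween-20; compound pinned in; FRET-FV substrate; RT 20 min; Ex320/Em430; ΔFRET vs ADEP 5.8 microM, DMSO, no enzyme.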
* = called active by the depositor; i = inactive; ? = inconclusive; / = no result shown. Shown are actives, neighbours in structure and some others; about 3.2% of the full set was active somewhere. Unless noted, calls follow the shape of the dose curve; as a rule, active = well fitted curve in the direction sought with a large enough effect; inconclusive = small, poorly fitted or top-dose-only effect, or another doubt; inactive = no such curve, though single readings can be large; an effect the other way counts as inactive or inconclusive. Potency is read from the fitted curve at half-maximal effect.

SMILES	GLP1R ag	GLP1R cytotox	GLP1R inv ag	ClpP mod
CCN1CCn2c3c(c4cc(Cl)ccc42)CCCC31 (centres undefined)	46%	16%	?	16µM*
COc1ccc(CNC(=O)CSc2cccc3cccnc23)cc1	12%	-15%	5%	/
CC(C)c1ccc(S(=O)(=O)c2n[nH]n3c2nc(=O)c2ccccc23)cc1	-11%	-3%	0%	25µM*
CCCCOc1ccc(/C=N/NC(=O)c2csc(C)c2C)cc1	-11%	-1%	?	-7%
CCOC(=O)c1ccc(NC2(c3ccccc3)C(=O)c3ccccc3C2=O)cc1	/	-2%	?	5%
COc1ccccc1NC(=O)Nc1ccc(-n2ccc(C(F)(F)F)n2)cc1	1%	-24%	2µM*	/
CCOC(=O)Cn1c(-c2cccs2)cc2cc(Cl)ccc21	/	3%	?	22µM*
CC1CCN(c2oc(-c3ccccc3Cl)nc2C#N)CC1	10%	8%	?	28µM*
Cc1cccc(NC(=O)c2oc3ccccc3c2NC(=O)Cc2coc3c(C)c(C)ccc23)c1	/	2%	29%	?
CCOC(=O)c1c(-c2ccccc2)[nH]c2ccc(O)cc12	2%	9%	?	32µM*
Cc1c(OCC(=O)OC(C)C)ccc2c3c(c(=O)oc12)CCC3	10%	8%	31%	32µM*
COc1ccc(S(=O)(=O)N2CCN(C(=S)Nc3ccc(S(N)(=O)=O)cc3)CC2)cc1	-12%	-1%	-21%	18µM*
COc1ccc(N2CCN(c3oc(-c4ccccc4OC)nc3C#N)CC2)cc1	4%	-5%	0%	?
COc1ccc(CCNC(=O)c2ccc3c(c2)c(C)c(C)n3Cc2ccc(F)cc2)c(OC)c1OC	/	1%	?	25µM*
O=C(NCc1ccc(F)cc1)c1cnc(N2CCCCC2)c2ccccc12	/	-6%	-28%	-16%
Cc1ccc(-n2c(N)c(S(=O)(=O)c3ccccc3)c3nc4ccccc4nc32)cc1	9%	13%	-2%	/
CCCCCCCCCCCCCCCC[n+]1ccc(C)c2ccccc21	/	/	/	-16%
CC(CNC(=O)Cn1c(-c2cccs2)cc2cc(Cl)ccc21)c1ccccc1 (centres undefined)	/	0%	14%	25µM*
Clc1ccc(-c2cn3cccnc3n2)cc1Cl	-13%	9%	13%	11µM*
CCOc1ccc(CCNC(=O)c2cnc3c(-c4ccc(F)cc4)c(C)nn3c2C)cc1	/	8%	0%	-2%
CC(Oc1ccccc1)C(=O)N1CCN=C1SCc1ccccc1F (centres undefined)	12%	-6%	4µM*	/
COc1cccc(C(=O)Nc2ccc3nc(SCc4ccc(C)cc4)sc3c2)c1	/	-5%	?	?
Cc1cc(C)c2c(N)c(C(=O)Nc3ncc(C)s3)sc2n1	-27%	247%	1.3µM*	?
O=C(CN1C2CCCC1CC(NC(=O)c1ccccc1)C2)Nc1ccccc1C(F)(F)F (centres undefined)	13%	-7%	2µM*	/
N#CC1(NC(=O)Cn2ncc(Cl)c(Cl)c2=O)CCCCC1	-7%	?	?	/
SMILES	GLP1R ag	GLP1R cytotox	GLP1R inv ag	ClpP mod
Cc1ccc(-n2c(C)c(C)c3c(NCCN(C)C)ncnc32)cc1	-3%	-2%	10µM*	-7%
CCOC(=O)c1c(NC(=O)C(C)Oc2ccccc2F)sc(C(C)=O)c1C (centres undefined)	/	14%	10%	-1%
COc1ccc2[nH]c(=O)c(CN(CC3CCCO3)C(=O)Nc3ccc(F)cc3)cc2c1 (centres undefined)	5%	-9%	0%	16µM*
O=c1c2ccccc2sn1-c1ccccc1	-8%	?	10µM*	-2%
Cc1ccc(C)c(CN2C(=O)c3ccccc3S(=O)c3ccc(C(=O)N4CCN(c5ccccn5)CC4)cc32)c1 (centres undefined)	14%	-10%	2.2µM*	/
Cc1nn(-c2ccc(C(=O)Nc3nnc(C4CC4)s3)cc2)c(C)c1Cl	0%	-12%	0%	-5%
COc1cccc(/C=C/c2nc3ccccc3c(=O)n2-c2ccc(C)c(C)c2)c1OC	/	-5%	?	1%
CCOC(=O)c1oc2cc(O)cc(C)c2c1C	1%	-18%	43%	13µM*
O=C1CC(O)(C(F)F)Oc2ccc3ccccc3c21 (centres undefined)	-3%	27%	0%	25µM*
Cc1ccc(NC(=O)c2cc(C(C)(C)C)nn2Cc2ccccc2)cc1	-22%	-20%	4µM*	-2%
CC(C)(C)OC(=O)N(CCc1ccccc1)Cc1ccc(OCc2cccc(NC(=O)/C=C/c3ccccc3)c2)cc1	0%	1%	?	-13%
Cc1ccccc1OCC(O)CN(Cc1ccccc1O)C1CCCCC1 (centres undefined)	4%	?	11µM*	/
CC1CCC/C(=C\Nc2ccccc2C(=O)O)C1=O (centres undefined)	-8%	11%	10%	22µM*
COC(=O)c1ccc(NC(=O)CC2C(=O)N(c3ccccc3)C(=O)N2Cc2ccc(F)cc2)cc1 (centres undefined)	/	-2%	-17%	-2%
Cc1ccc(CN(C(=O)COc2ccc([N+](=O)[O-])cc2)c2ccccn2)cc1	/	1%	-29%	0%
Cc1c(C)c2cc(Cl)c(OCC(=O)Nc3ccccn3)cc2oc1=O	2%	0%	9%	-21%
COc1ccc(-c2cc(C(F)(F)F)n3nc(C)c(-c4ccccc4)c3n2)cc1OC	0%	2%	4%	-1%
CNC(=O)c1cc(C)c(-c2ccccc2)s1	18%	2%	3%	32µM*
COc1ccc(NC(=O)c2ccc3c(c2)N(Cc2cccc(Cl)c2)C(=O)c2ccccc2S3(=O)=O)cc1Cl	-7%	-5%	?	-3%
CC1=C(C(=O)OC2CCCCCCC2)C(c2ccc(O)cc2)NC(=O)N1 (centres undefined)	12%	-45%	0%	-1%
Cc1ccc(S(=O)(=O)c2c(N)n(/N=C/c3ccco3)c3nc4ccccc4nc23)cc1C	-4%	15%	46%	14µM*
CC(C)(C)c1ccc(C2=NC(C)(C)N(CC(=O)Nc3ccc(F)c(F)c3)C2=O)cc1	/	1%	11µM*	1%
COCCN(C(=O)COC(=O)c1oc2ccc(OC)cc2c1C)c1c(N)n(Cc2ccccc2)c(=O)[nH]c1=O	8%	0%	2%	13µM*
O=C(NCCc1ccccc1)c1ccc(CSc2nc3ccncc3n2Cc2cccc(F)c2)cc1	/	-17%	?	-24%
CC(=O)Nc1ccc(C2Nc3ccccc3C(=O)N2C2CCCCC2)cc1 (centres undefined)	8%	-9%	2%	28µM*
Cc1ccc(N2C(=O)c3ccccc3C2Nc2ccccc2)nc1 (centres undefined)	9%	8%	?	-1%
COC(=O)C1=C(C(=O)OC)[C@@H]2N(Cc3ccccc3)c3ccccc3[C@@]23C[C@@H](C(=O)OC)N(C(=O)c2cc(C)oc2C)C3=N1	-3%	-3%	11µM*	2%
CC1(C)CC(=O)c2cnc(NC(=O)CCc3ccccc3)nc2C1	2%	6%	-1%	-2%

Screening results deposited in PubChem BioAssay by National Center for Advancing Translational Sciences (NCATS).
